A number with no mark means an inactive call. For some of these results: Measured potencies and affinities stand elsewhere. Calls of active or inactive are those of the source. Unless noted, the rule behind the calls is not given here.

The nature of assay [1]: antimalarial activity against Dd2 strain (AID 2302;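 active = growth inhibition above 50% at the single 2 µM test dose, taken to imply half-maximal potency below 2 µM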;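 note: 0% = DMSO untreated growth and 100% = chloroquine plus artemisinin killed control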). The note with it: P. falciparum Dd2 in RBCs, LDH growth readout, 72 h; at 2 µM; hits give high values.
The nature of assay [2]: HepG2 cytotoxicity, primary screen, cytotoxicity control for P. falciparum antimalarial project, cell-based, ATP luminescence (AID 2303;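 active = inhibition above 50%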;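 note: 0% = DMSO wells and 100% = digitonin-killed cells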). The note with it: HepG2 viability, 24-48 h, at 10 µM, hits give high values.
Assay [3] concerns the target L-lactate dehydrogenase (Plasmodium falciparum (isolate CDC / Honduras)) (UniProt Q27743). The assay is described as follows: PfLDH activity inhibition – cell lysate, 3D7 strain, counter-screen for P. falciparum growth inhibition project (AID 2304).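 Note: 0% = vehicle and 100% = reference inhibitor.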 The note with it: P. falciparum 3D7 crude extract, LDH APAD/NBT absorbance; at 2 µM; hits give high values.
The nature of assay [4]: inhibition of 3D7 malaria parasite growth – strain 3D7 (AID 2306).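 Note: 0% = DMSO wells and 100% = chloroquine plus artemisinin control wells.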 The note with it: P. falciparum 3D7 erythrocytic growth, LDH absorbance, 72 h; at 2 µM; hits give high values.
Assay [5] deals with Calcium-dependent protein kinase 1 (Plasmodium falciparum (isolate 3D7)) (UniProt P62344). The assay is described as follows: PfCDPK1 kinase inhibitors, biochemical, TCAMS library (AID 1159585; cut-off not given, nearly all actives have IC50 up to about 0.98 µM;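 note: inhibitors leave more ATP so luminescence rises with inhibition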). To be noted: recombinant PfCDPK1, Kinase-Glo ATP depletion luminescence. (In Kinase-Glo more light means more ATP remaining.)
Sequence of Calcium-dependent protein kinase 1 (Plasmodium falciparum (isolate 3D7)) (P62344 whole entry, looked up): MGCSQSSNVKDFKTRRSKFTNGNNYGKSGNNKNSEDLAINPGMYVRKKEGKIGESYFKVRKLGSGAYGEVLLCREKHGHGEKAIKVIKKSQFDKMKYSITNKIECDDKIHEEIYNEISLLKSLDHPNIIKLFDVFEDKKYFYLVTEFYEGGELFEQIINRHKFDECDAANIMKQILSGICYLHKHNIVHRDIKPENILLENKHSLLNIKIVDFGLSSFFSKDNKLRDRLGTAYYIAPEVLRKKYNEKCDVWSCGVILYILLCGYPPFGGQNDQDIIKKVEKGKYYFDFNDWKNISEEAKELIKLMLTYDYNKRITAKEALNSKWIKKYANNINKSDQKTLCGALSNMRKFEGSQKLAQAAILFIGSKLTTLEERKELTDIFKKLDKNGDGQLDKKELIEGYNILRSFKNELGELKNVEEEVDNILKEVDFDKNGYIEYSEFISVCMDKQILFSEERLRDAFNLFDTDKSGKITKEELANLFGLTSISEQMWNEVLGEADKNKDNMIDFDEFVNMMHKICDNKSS
Assay [6] has as its target Plasmodium falciparum protein kinase 6 (PK6, PF3D7_1337100) (UniProt Q8IDW1). The assay is described as follows: PfPK6 kinase inhibitors, biochemical, TCAMS library (AID 1159586). To be noted: recombinant PfPK6, Kinase-Glo ATP depletion luminescence.
The target in assay [7] is Protein kinase 7 (PK7), Plasmodium falciparum 3D7 (PF3D7_0213400) (UniProt Q7YTF7). The assay is described as follows: inhibition of Plasmodium PK7 catalytic activity – biochemical, TCAMS antimalarial set, Kinase-Glo luminescence (AID 1159587). To be noted: recombinant PfPK7, Kinase-Glo ATP depletion luminescence.
Sequence of Protein kinase 7 (PK7), Plasmodium falciparum 3D7 (PF3D7_0213400) (Q7YTF7 1-343): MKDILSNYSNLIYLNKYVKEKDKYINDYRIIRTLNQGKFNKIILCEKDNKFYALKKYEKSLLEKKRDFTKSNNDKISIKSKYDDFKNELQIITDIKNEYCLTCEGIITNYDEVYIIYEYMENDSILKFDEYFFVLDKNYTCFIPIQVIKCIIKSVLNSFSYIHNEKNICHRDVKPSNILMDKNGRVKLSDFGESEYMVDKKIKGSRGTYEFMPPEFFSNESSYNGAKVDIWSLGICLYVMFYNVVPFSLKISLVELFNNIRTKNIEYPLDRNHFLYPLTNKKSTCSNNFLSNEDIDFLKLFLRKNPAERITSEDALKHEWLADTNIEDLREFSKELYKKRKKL
Assay [8] has as its target Calcium-dependent protein kinase 4 (Plasmodium falciparum (isolate 3D7)) (UniProt Q8IBS5). The assay is described as follows: PfCDPK4 kinase inhibitors, biochemical, TCAMS library (AID 1159588; cut-off not given, nearly all actives have IC50 up to about 0.91 µM). The note with it: recombinant PfCDPK4, Kinase-Glo ATP depletion luminescence.

Sequence of Plasmodium falciparum protein kinase 6 (PK6, PF3D7_1337100) (Q8IDW1 1-305): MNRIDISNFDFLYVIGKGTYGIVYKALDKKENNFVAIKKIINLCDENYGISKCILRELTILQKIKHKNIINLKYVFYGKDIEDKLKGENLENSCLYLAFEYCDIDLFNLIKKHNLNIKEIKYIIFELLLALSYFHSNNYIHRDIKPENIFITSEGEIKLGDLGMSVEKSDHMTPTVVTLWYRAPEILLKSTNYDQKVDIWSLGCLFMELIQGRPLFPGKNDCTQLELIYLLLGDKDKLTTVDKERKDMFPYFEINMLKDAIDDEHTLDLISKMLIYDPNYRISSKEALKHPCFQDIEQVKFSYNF
Sequence of L-lactate dehydrogenase (Plasmodium falciparum (isolate CDC / Honduras)) (Q27743 whole entry, looked up): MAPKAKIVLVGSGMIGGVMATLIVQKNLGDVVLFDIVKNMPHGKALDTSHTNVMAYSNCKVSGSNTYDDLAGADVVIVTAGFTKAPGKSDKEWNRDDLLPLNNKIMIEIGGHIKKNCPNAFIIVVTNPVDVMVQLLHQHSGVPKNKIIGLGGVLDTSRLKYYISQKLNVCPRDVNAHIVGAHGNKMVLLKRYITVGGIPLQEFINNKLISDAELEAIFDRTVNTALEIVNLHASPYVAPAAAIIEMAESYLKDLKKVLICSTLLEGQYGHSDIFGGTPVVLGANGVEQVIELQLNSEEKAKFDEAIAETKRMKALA
Sequence of Calcium-dependent protein kinase 4 (Plasmodium falciparum (isolate 3D7)) (Q8IBS5 whole entry, looked up): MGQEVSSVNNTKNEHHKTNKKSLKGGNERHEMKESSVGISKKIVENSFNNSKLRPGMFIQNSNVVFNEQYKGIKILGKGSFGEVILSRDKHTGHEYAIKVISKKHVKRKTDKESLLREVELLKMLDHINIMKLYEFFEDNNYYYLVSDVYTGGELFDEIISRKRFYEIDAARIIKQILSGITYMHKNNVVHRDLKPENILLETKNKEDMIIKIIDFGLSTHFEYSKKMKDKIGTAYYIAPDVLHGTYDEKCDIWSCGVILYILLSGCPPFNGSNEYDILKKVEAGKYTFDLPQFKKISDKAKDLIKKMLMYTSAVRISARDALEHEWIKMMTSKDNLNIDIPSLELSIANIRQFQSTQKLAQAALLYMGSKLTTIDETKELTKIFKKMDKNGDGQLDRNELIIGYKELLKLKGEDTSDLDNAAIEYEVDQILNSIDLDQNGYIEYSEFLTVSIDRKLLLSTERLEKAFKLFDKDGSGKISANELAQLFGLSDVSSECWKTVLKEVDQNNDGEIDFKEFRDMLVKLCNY

For `N=c1c(C(=O)NCc2ccccc2)cc2c(=O)n3ccccc3nc2n1CCc1ccccc1`, the figures for the growth inhibition in assay [1] and in assay [4] were 25% and 99% (active), respectively. Moreover, the inhibition (as a rule, the change of the read-out against control, counted positive when it falls) in assay [2] was 5%; in assay [3] it was -6%. Moreover, the outcome in assay [5], in assay [6], in assay [7] and in assay [8] was inactive.

Regarding `Cc1cc(-c2cccc(CNC3CCN(C)CC3)c2)ccc1S(=O)(=O)NC1CCC1`, the growth inhibition in assay [1] was 96% (active); in assay [4], 101% (active). The inhibition in assay [2] is 33%; in assay [3], 3%. For the same compound, the outcome in assay [5], in assay [6], in assay [7] and in assay [8] was inactive.

As to `COc1ccc2c(NN=Cc3cccc(Cl)c3)cc(C)nc2c1`, the growth inhibition in assay [1] is 99% (active); in assay [4], 103% (active). The inhibition in assay [2] and in assay [3] was 3% each time. Moreover, the result in assay [5], in assay [6], in assay [7] and in assay [8] was inactive.

Turning to `CN1CCN(CCCN(Cc2csc(-c3ccc(CNCc4ccccc4)cc3)n2)S(=O)(=O)c2ccccc2)CC1`, the values for the growth inhibition in assay [1] and in assay [4] were 78% (active) and 99% (active), respectively. In addition, the inhibition in assay [2] is 17%; in assay [3], 7%. The outcome in assay [5], in assay [6], in assay [7] and in assay [8] was inactive.

As for `CN(C)CCOc1ccc(N2CCN(CCCCNC(=O)c3ccc(/C=C/c4cc(Cl)cc(Cl)c4)cc3)CC2)cc1`, the growth inhibition in assay [1] is 84% (active); in assay [4] it was 98% (active). The figures for the inhibition in assay [2] and in assay [3] were 97% (active) and 1%, respectively. The result in assay [5], in assay [6], in assay [7] and in assay [8] was inactive.

`Cc1ccc2c(Cc3cnc(N)nc3N)cc(C)c(N)c2n1`: the growth inhibition was 92% (active) in assay [1] and 91% (active) in assay [4]. For the same compound, the inhibition in assay [2] was -19%; in assay [3], -2%. For the same compound, the outcome in assay [5], in assay [6], in assay [7] and in assay [8] was inactive.

On to `Fc1ccc2nc(-c3cccc(-c4ccc(CN5CCCCC5)cc4)c3)[nH]c2c1`, for which the growth inhibition was 97% (active) in assay [1] and 99% (active) in assay [4]. For the same compound, the inhibition in assay [2] was 46%; in assay [3] it was -2%. The outcome in assay [5], in assay [6], in assay [7] and in assay [8] was inactive.

Regarding `CCOc1ccc2nc(C)cc(NN=Cc3cccnc3)c2c1`, the figures for the growth inhibition in assay [1] and in assay [4] were 100% (active) and 102% (active), respectively. The inhibition was 18% in assay [2] and 1% in assay [3]. Moreover, the result in assay [5], in assay [6], in assay [7] and in assay [8] was inactive.

With `CCOc1ccc2c(c1)N(C(=O)C=Cc1ccccc1)C(C)(C)c1ssc(=S)c1-2`, the figures for the growth inhibition in assay [1] and in assay [4] were 77% (active) and 83% (active), respectively. Besides, the values for the inhibition in assay [2] and in assay [3] were 3% and -1%, respectively. Further, the result in assay [5], in assay [6], in assay [7] and in assay [8] was inactive.

For `Cc1cc(Nc2ccc(O)cc2)nc2cccc(O)c12`, the growth inhibition in assay [1] was 28%; in assay [4] it was 99% (active). Moreover, the inhibition in assay [2] was 22%; in assay [3], -6%. For the same compound, the outcome in assay [5], in assay [6], in assay [7] and in assay [8] was inactive.

`COc1ccc(CCn2c(=N)c(C(=O)NCc3ccccc3)cc3c(=O)n4ccccc4nc32)cc1`: the growth inhibition was 18% in assay [1] and 100% (active) in assay [4]. Besides, the inhibition in assay [2] was 14%; in assay [3] it was -1%. Further, the result in assay [5], in assay [6], in assay [7] and in assay [8] was inactive.

Take `CCc1ccc(NC(=O)c2ccc(CN3CCCN(CCC(C)C)CC3)cc2)cc1`: the growth inhibition in assay [1] is 25%; in assay [4], 96% (active). The inhibition in assay [2] is 48%; in assay [3], -7%. For the same compound, the result in assay [5], in assay [6], in assay [7] and in assay [8] was inactive.

Take `COc1cc(C(=O)Nc2cccc(-c3nc4ccccc4[nH]3)c2)ccc1OC(C)=O`: the growth inhibition in assay [1] was 37%; in assay [4], 83% (active). The inhibition in assay [2] was 16%; in assay [3] it was -4%. The result in assay [5], in assay [6], in assay [7] and in assay [8] was inactive.

Consider `Cc1ccc(C)c2sc(N(CCCn3ccnc3)C(=O)c3ccco3)nc12`, for which the growth inhibition in assay [1] is 63% (active); in assay [4], 96% (active). Further, the inhibition is 28% in assay [2] and 0% in assay [3]. The result in assay [5], in assay [6], in assay [7] and in assay [8] was inactive.

`COc1ccc2nccc(N3CCC(O)(CCNCc4ccc5c(n4)NC(=O)CO5)CC3)c2n1`: the growth inhibition was 24% in assay [1] and 100% (active) in assay [4]. Also, the inhibition is 18% in assay [2] and -4% in assay [3]. Besides, the result in assay [5], in assay [6], in assay [7] and in assay [8] was inactive.

`COc1cc2nc(N3CCN(c4nc(N)c5cc(OC)c(OC)cc5n4)CC3)nc(N)c2cc1OC`: the growth inhibition was 99% (active) in assay [1] and 101% (active) in assay [4]. For the same compound, the results for the inhibition in assay [2] and in assay [3] were 13% and -4%, respectively. The outcome in assay [5], in assay [6], in assay [7] and in assay [8] was inactive.

Regarding `COc1ccc2nccc([C@@H](O)CN3CC[C@H](NCc4cnc5c(c4)NC(=O)CS5)[C@H](F)C3)c2c1`, the growth inhibition in assay [1] and in assay [4] was 90% (active) in each case. Moreover, the results for the inhibition in assay [2] and in assay [3] were -4% and -2%, respectively. In addition, the outcome in assay [5], in assay [6], in assay [7] and in assay [8] was inactive.

Consider `CN(C)CCOc1cc(NC(=O)c2ccc(-c3ccc(Cl)cc3Cl)cc2)ccc1-c1ccccc1`, for which the growth inhibition in assay [1] is 26%; in assay [4], 98% (active). The values for the inhibition in assay [2] and in assay [3] were 45% and -4%, respectively. Further, the outcome in assay [5], in assay [6], in assay [7] and in assay [8] was inactive.

Regarding `CCOC(=O)[C@H](Cc1cc([N+](=O)[O-])c(Oc2ccc(OC)c(Cc3ccc(OC)c(C(C)C)c3)c2)c([N+](=O)[O-])c1)NC(=O)C(F)(F)F`, the growth inhibition is -3% in assay [1] and 94% (active) in assay [4]. In addition, the results for the inhibition in assay [2] and in assay [3] were 5% and -3%, respectively. Besides, the outcome in assay [5], in assay [6], in assay [7] and in assay [8] was inactive.

Take `O=C(Nc1cccc(CN2CCN(Cc3ccc(O)cc3)CC2)c1)c1ccc(-c2ccccc2)cc1`: the values for the growth inhibition in assay [1] and in assay [4] were 67% (active) and 101% (active), respectively. The inhibition was 40% in assay [2] and 1% in assay [3]. The result in assay [5], in assay [6], in assay [7] and in assay [8] was inactive.

(Values after PubChem BioAssay.)
